Laboratory results taken from publication PMC7862700, “An all-to-all approach to the identification of sequence-specific readers for epigenetic DNA modifications on cytosine”.

Tests used:
Test in all cases: DAPPL (digital affinity profiling via proximity ligation, sequencing); 10 mM Tris-HCl pH 7.5, 50 mM NaCl, 1 mM DTT, 4% glycerol, room temperature, 30 min; GST-TFs on glutathione beads, 16-mer random dsDNA library, 0.1% formaldehyde crosslink after washing; high values mean tight binding
[1] = target: T1, FEV (Homo sapiens, UniProt Q99581 1-238); details: protein: recombinant; tags: N-terminal GST; dsDNA, one strand shown
T1 sequence: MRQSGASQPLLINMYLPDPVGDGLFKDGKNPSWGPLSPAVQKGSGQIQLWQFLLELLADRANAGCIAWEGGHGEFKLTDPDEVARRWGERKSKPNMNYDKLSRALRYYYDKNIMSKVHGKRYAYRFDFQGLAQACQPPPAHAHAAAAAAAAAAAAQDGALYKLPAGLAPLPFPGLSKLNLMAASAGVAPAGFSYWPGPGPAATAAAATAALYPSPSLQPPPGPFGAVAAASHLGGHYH
Outline: (§1)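 Human transcription factors were made in yeast as GST fusions, captured on glutathione beads and barcoded with DNA. With a tag-only sample included, the pool was incubated with 200 nmole of a random double-stranded 16-mer DNA library in Tris/NaCl/DTT/glycerol buffer at room temperature for 30 min, then crosslinked with 0.1% formaldehyde after washing, ligated by proximity, amplified and sequenced. For binding signal, each hexamer's read frequency for a factor is divided by its frequency for the tag-only sample.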

[2] = target: ETV5 (Homo sapiens, UniProt P41161 1-510); details: protein: recombinant; tags: N-terminal GST; dsDNA, one strand shown
ETV5, sequence (P41161 whole entry): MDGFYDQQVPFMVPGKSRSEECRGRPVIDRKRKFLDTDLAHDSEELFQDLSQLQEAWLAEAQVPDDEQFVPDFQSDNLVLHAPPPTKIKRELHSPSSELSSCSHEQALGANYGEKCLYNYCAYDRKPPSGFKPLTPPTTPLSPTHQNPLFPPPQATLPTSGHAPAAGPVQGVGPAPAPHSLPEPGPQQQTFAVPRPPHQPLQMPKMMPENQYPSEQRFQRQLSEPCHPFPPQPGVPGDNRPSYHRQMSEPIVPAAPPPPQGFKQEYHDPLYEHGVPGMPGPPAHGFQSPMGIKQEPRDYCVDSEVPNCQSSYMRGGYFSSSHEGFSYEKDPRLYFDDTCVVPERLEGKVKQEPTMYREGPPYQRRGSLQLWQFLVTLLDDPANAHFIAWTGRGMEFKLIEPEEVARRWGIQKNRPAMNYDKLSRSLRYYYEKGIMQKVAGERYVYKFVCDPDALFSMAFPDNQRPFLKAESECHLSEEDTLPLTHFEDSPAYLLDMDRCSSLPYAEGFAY
Outline: as §1

[3] = target: HSF1 (Homo sapiens, UniProt Q00613 1-529); details: protein: recombinant; tags: N-terminal GST; chain copies: 3; dsDNA, one strand shown
HSF1, sequence (Q00613 whole entry): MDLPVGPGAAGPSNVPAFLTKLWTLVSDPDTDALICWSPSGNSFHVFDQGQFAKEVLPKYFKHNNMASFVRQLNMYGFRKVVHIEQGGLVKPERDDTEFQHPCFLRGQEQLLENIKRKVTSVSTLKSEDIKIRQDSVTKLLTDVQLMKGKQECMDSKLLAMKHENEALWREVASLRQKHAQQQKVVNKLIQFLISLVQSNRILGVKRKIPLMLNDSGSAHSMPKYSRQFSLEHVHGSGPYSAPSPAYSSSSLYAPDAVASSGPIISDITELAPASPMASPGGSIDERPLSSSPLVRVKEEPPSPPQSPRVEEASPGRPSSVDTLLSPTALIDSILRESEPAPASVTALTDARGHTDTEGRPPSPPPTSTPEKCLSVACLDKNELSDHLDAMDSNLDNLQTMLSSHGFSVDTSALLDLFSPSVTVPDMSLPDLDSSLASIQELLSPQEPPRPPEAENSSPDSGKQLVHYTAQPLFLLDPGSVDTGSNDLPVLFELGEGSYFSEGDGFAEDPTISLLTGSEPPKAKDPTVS
Outline: as §1

[4] = target: T2, SPIC (Homo sapiens, UniProt Q8N5J4 1-248); details: protein: recombinant; tags: N-terminal GST; dsDNA, one strand shown
T2 sequence: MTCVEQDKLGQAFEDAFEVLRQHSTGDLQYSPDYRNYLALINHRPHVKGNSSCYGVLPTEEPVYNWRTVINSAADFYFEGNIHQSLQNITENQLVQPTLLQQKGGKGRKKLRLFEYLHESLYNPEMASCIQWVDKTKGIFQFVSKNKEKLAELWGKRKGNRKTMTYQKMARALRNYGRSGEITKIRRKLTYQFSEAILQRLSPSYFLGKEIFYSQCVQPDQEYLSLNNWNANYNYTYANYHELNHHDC
Outline: as §1

[5] = target: ELF4 (Homo sapiens, UniProt Q99607 1-663); details: protein: recombinant; tags: N-terminal GST; dsDNA, one strand shown
ELF4, sequence (Q99607 whole entry): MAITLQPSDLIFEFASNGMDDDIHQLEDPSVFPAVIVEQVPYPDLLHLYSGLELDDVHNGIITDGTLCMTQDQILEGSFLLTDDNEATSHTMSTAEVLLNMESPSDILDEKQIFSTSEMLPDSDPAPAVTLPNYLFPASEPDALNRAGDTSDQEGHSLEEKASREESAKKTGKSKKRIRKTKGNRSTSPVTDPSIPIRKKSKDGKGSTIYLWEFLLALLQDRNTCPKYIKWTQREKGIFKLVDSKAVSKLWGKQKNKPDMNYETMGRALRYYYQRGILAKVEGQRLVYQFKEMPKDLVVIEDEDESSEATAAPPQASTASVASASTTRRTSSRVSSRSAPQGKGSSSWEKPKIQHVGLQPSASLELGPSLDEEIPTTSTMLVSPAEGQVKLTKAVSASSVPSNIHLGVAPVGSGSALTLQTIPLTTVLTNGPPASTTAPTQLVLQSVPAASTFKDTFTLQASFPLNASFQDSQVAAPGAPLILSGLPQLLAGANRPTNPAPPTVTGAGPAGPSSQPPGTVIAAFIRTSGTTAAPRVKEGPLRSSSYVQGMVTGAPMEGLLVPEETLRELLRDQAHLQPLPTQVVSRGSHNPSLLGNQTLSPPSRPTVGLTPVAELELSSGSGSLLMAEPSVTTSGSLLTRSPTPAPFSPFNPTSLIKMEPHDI
Outline: as §1

[6] = target: T3, ELK4 (Homo sapiens, UniProt P28324-2 1-405); details: protein: recombinant; tags: N-terminal GST; dsDNA, one strand shown
T3 sequence: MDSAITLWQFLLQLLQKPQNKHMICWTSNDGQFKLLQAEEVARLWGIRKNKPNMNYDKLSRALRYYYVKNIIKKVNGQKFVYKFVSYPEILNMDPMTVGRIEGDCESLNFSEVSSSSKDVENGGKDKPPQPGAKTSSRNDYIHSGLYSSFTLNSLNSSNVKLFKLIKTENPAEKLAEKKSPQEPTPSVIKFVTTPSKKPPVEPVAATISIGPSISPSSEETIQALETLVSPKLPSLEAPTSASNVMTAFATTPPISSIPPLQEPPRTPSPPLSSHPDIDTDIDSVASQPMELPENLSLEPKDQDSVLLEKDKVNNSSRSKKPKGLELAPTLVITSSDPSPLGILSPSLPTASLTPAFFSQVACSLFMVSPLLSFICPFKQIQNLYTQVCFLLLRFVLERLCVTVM
Outline: as §1

[7] = target: T4, ETV2 (Homo sapiens, UniProt O00321 1-342); details: protein: recombinant; tags: N-terminal GST; dsDNA, one strand shown
T4 sequence: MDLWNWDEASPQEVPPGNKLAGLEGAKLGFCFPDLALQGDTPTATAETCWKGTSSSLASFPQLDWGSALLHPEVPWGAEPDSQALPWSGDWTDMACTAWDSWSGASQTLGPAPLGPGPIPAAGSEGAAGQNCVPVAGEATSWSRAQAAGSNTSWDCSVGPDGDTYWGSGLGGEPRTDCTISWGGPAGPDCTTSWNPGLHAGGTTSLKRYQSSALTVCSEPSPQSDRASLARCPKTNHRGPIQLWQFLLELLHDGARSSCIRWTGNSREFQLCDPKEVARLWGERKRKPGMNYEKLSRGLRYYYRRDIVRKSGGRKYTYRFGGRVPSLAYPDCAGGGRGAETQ
Outline: as §1

[8] = target: T5, ELF3 (Homo sapiens, UniProt P78545 1-371); details: protein: recombinant; tags: N-terminal GST; dsDNA, one strand shown
T5 sequence: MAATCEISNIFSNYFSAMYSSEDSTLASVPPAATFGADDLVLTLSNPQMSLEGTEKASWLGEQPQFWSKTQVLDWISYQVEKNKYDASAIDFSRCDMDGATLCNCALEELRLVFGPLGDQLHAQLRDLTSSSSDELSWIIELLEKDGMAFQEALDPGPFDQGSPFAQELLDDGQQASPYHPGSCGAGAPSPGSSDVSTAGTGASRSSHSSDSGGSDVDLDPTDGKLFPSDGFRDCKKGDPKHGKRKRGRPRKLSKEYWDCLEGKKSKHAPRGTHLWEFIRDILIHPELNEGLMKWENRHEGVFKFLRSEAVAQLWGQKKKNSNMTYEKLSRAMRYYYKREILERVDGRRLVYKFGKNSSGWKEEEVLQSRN
Outline: as §1

[9] = target: CRX (Homo sapiens, UniProt O43186 1-299); details: protein: recombinant; tags: N-terminal GST; dsDNA, one strand shown
CRX, sequence (O43186 whole entry): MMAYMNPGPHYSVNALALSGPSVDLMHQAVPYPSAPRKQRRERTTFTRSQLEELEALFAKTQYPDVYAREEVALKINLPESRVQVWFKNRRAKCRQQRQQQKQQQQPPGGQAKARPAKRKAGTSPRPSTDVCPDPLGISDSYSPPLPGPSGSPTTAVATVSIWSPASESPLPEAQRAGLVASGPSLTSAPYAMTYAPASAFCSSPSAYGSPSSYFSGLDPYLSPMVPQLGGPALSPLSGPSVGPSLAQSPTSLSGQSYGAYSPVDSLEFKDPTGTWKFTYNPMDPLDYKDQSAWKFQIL
Outline: as §1

[10] = target: ETV1 (Homo sapiens, UniProt P50549 1-477); details: protein: recombinant; tags: N-terminal GST; dsDNA, one strand shown
ETV1, sequence (P50549 whole entry): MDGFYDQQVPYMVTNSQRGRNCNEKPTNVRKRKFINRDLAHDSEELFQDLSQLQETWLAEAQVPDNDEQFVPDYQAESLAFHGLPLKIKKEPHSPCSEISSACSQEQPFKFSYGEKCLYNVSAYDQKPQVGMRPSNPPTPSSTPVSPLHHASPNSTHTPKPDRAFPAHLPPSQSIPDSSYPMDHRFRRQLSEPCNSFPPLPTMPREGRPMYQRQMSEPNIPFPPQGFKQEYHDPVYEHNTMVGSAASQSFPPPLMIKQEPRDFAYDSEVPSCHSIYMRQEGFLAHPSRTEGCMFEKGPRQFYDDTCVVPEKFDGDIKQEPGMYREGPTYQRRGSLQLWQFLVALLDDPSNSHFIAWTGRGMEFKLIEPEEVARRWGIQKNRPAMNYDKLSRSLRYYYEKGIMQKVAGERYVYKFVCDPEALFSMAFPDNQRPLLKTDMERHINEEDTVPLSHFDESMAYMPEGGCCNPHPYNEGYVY
Outline: as §1

[11] = target: T6, ERF (Homo sapiens, UniProt P50548 1-548); details: protein: recombinant; tags: N-terminal GST; dsDNA, one strand shown
T6 sequence: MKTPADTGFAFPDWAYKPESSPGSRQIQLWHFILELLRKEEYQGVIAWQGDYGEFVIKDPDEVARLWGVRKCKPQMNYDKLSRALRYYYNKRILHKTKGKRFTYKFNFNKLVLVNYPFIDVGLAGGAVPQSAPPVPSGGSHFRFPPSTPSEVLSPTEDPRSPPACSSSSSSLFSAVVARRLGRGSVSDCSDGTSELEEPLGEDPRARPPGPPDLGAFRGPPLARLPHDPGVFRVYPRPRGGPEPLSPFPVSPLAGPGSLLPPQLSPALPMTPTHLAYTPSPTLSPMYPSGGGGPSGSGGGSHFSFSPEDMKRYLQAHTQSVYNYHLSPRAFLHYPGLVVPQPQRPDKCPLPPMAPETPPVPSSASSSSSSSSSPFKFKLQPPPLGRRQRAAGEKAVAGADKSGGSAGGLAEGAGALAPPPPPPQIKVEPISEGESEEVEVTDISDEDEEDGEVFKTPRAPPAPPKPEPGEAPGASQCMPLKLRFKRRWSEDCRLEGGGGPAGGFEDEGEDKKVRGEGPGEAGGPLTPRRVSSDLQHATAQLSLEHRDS
Outline: as §1

[12] = target: T7, ETV3L (Homo sapiens, UniProt Q6ZN32 1-361); details: protein: recombinant; tags: N-terminal GST; dsDNA, one strand shown
T7 sequence: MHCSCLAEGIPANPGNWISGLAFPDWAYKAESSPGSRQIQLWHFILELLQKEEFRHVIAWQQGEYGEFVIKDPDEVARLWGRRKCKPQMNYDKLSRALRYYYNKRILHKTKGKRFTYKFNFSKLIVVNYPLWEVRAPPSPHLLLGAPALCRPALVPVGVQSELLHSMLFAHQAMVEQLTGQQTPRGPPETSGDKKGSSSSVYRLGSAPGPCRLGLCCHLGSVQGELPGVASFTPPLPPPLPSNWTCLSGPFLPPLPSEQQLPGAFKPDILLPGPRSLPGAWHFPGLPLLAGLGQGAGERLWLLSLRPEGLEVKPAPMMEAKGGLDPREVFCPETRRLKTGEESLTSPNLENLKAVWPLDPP
Outline: as §1

[13] = target: T8, ETS2 (Homo sapiens, UniProt P15036 1-469); details: protein: recombinant; tags: N-terminal GST; dsDNA, one strand shown
T8 sequence: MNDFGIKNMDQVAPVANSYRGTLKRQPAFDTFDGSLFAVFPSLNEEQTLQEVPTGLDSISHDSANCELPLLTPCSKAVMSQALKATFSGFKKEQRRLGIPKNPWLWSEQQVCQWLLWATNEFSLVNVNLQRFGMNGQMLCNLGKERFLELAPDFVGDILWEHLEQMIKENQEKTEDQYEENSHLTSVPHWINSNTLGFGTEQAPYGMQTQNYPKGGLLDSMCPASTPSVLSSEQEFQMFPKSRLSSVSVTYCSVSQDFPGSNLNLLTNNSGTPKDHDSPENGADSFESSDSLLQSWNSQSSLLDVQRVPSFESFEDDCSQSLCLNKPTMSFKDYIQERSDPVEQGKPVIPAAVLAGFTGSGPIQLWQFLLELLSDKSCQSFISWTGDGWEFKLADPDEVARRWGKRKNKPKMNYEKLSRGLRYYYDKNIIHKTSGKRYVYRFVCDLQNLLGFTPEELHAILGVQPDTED
Outline: as §1

[14] = target: T9, SPDEF (Homo sapiens, UniProt O95238 1-335); details: protein: recombinant; tags: N-terminal GST; dsDNA, one strand shown
T9 sequence: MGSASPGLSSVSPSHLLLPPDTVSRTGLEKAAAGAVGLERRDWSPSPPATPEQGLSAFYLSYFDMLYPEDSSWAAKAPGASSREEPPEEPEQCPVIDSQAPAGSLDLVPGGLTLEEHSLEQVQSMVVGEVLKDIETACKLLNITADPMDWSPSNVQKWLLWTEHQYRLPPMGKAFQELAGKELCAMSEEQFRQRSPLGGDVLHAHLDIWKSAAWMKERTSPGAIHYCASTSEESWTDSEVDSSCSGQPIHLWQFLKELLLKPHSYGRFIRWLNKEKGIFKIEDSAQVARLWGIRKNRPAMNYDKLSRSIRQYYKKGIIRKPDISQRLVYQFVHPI
Outline: as §1

[15] = target: T10, ETV7 (Homo sapiens, UniProt Q9Y603 1-341); details: protein: recombinant; tags: N-terminal GST; dsDNA, one strand shown
T10 sequence: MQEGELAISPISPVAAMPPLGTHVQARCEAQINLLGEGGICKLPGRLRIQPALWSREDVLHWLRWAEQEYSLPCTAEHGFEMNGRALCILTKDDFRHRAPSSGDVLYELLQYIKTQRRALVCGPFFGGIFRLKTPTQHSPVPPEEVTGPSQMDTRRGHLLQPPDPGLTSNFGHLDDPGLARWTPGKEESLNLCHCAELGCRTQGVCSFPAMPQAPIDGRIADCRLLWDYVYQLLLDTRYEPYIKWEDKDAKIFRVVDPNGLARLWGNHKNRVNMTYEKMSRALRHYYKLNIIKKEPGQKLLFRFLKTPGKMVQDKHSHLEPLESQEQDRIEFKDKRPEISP
Outline: as §1

[16] = target: T11, ELF5 (Homo sapiens, UniProt Q9UKW6-2 1-255); details: protein: recombinant; tags: N-terminal GST; dsDNA, one strand shown
T11 sequence: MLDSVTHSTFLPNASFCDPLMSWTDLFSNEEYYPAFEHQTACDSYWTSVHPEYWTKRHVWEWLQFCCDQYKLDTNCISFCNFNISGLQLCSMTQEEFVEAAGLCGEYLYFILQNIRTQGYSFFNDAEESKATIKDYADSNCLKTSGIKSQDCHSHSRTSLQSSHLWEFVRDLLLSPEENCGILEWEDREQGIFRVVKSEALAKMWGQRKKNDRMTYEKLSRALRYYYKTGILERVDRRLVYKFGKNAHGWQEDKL
Outline: as §1

[17] = target: T12, ETV3 (Homo sapiens, UniProt P41162-2 1-143); details: protein: recombinant; tags: N-terminal GST; dsDNA, one strand shown
T12 sequence: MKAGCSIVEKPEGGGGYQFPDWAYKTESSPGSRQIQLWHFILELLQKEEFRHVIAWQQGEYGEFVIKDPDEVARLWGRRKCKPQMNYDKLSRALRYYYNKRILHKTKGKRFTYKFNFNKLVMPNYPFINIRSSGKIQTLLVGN
Outline: as §1

[18] = target: ETV6 (Homo sapiens, UniProt P41212 1-452); details: protein: recombinant; tags: N-terminal GST; dsDNA, one strand shown
ETV6, sequence (P41212 whole entry): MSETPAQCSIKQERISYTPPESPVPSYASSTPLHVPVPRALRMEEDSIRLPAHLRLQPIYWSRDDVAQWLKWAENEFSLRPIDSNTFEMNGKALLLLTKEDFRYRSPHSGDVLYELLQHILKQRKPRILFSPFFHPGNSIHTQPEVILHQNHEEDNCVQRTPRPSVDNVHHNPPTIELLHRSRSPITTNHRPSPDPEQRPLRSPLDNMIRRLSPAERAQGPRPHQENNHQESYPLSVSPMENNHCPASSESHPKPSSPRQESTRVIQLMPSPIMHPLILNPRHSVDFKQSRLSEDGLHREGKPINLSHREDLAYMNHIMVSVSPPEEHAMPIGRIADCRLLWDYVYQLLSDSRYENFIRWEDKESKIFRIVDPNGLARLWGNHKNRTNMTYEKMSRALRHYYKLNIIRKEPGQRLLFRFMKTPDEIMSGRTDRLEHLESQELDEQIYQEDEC
Outline: as §1

Question: TTAACC was tested. Which binding signal [1] did it give?
Answer: 1.29 fold enrichment (6-mer frequency, TF over GST control)

Question: And the binding signal [2]?
Answer: 1.22 fold enrichment (6-mer frequency, TF over GST control)

Question: What about the binding signal [3] of the same sequence?
Answer: 1.8 fold enrichment (6-mer frequency, TF over GST control)

Question: And the binding signal [4]?
Answer: 1.26 fold enrichment (6-mer frequency, TF over GST control)

Question: What about the binding signal [5] of the same sequence?
Answer: 1.32 fold enrichment (6-mer frequency, TF over GST control)

Question: What about the binding signal [6] of the same sequence?
Answer: 1.31 fold enrichment (6-mer frequency, TF over GST control)

Question: What about the binding signal [7] of the same sequence?
Answer: 1.36 fold enrichment (6-mer frequency, TF over GST control)

Question: What about the binding signal [8] of the same sequence?
Answer: 1.27 fold enrichment (6-mer frequency, TF over GST control)

Question: What about the binding signal [9] of the same sequence?
Answer: 2.67 fold enrichment (6-mer frequency, TF over GST control)

Question: And the binding signal [10]?
Answer: 1.28 fold enrichment (6-mer frequency, TF over GST control)

Question: And the binding signal [11]?
Answer: 1.23 fold enrichment (6-mer frequency, TF over GST control)

Question: And the binding signal [12]?
Answer: 1.32 fold enrichment (6-mer frequency, TF over GST control)

Question: What about the binding signal [13] of the same sequence?
Answer: 1.29 fold enrichment (6-mer frequency, TF over GST control)

Question: What about the binding signal [14] of the same sequence?
Answer: 1.35 fold enrichment (6-mer frequency, TF over GST control)

Question: What about the binding signal [15] of the same sequence?
Answer: 1.23 fold enrichment (6-mer frequency, TF over GST control)

Question: And the binding signal [16]?
Answer: 1.28 fold enrichment (6-mer frequency, TF over GST control)

Question: What about the binding signal [17] of the same sequence?
Answer: 1.38 fold enrichment (6-mer frequency, TF over GST control)

Question: And the binding signal [18]?
Answer: 1.32 fold enrichment (6-mer frequency, TF over GST control)
